Data: PubChem BioAssay (NCI)
The panel holds about 79,000 compounds, 15% with a hit somewhere; the sample as a whole holds those more often. A number with no mark means an inactive call. Activity calls are given as the source filed them. Rule as the data show it: active = growth inhibition above about 70%; inactive = the rest.

Key:
[1] = NCI Yeast Anticancer Drug Screen. Data for the rad50 strain (AID 155);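 also: 0% = growth of vehicle-only cultures of the same strain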; conditions: S. cerevisiae rad50 strain growth inhibition; at 50.0 µM; active compounds read high
Summary of the method: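 Genetically altered yeast (DNA repair pathway); compound treatment; growth inhibition vs vehicle ctrl.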

[2] = NCI Yeast Anticancer Drug Screen. Data for the mec2-1 strain (AID 157); conditions: S. cerevisiae mec2-1 strain, at 50.0 µM, active compounds read high
Summary of the method: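 Test agents were screened against the mec2-1 yeast strain, with defined DNA repair or cell cycle alteration. Growth was scored as inhibition against vehicle-only controls.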

[3] = NCI Yeast Anticancer Drug Screen. Data for the sgs1 mgt1 strain (AID 161);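 also: 0% = growth of cultures given vehicle only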; conditions: S. cerevisiae sgs1 mgt1 strain, at 50.0 µM, active compounds read high
Summary of the method: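 Mutant yeast exposed to compound; growth scored against vehicle-only wells.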

[4] = NCI Yeast Anticancer Drug Screen. Data for the cln2 rad14 strain (AID 165);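 also: 0% = growth equal to vehicle treated cultures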; conditions: S. cerevisiae cln2 rad14 strain, at 50.0 µM, active compounds read high
Summary of the method: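 Growth of compound-exposed yeast (cln2 rad14 genotype) measured and expressed as inhibition relative to vehicle.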

[5] = NCI Yeast Anticancer Drug Screen. Data for the bub3 strain (AID 167); conditions: S. cerevisiae bub3 mutant strain, at 50.0 µM, active compounds read high
Summary of the method: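 Yeast carrying a defined mutation is treated with each compound, and growth is compared with that of vehicle-exposed cells to give inhibition.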

[6] = NCI Yeast Anticancer Drug Screen. Data for the mlh1 rad18 strain (AID 175); conditions: S. cerevisiae mlh1 rad18 strain growth inhibition; at 50.0 µM; active compounds read high
Summary of the method: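 In this whole-cell yeast screen, a strain with altered DNA damage repair is challenged with compound, and its growth is measured against matched vehicle-treated controls.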

Compound	growth inhibition [1]	growth inhibition [2]	growth inhibition [3]	growth inhibition [4]	growth inhibition [5]	growth inhibition [6]
O=C(O)CCC(=O)Nc1cc([N+](=O)[O-])ccc1OCc1ccccc1	3.75%	-7.55%	-5.35%	-12.4%	-0.95%	3.5%
CCN(CC)CCOc1ccc2ccccc2c1C(Cc1ccccc1)NCCO (stereo not drawn)	-13.2%	1.95%	-20.2%	-19.6%	3%	3.05%
C=C1CCC23CC(CC[C@@H]2[C@@]12C[C@@H](c1ccoc1)OC2=O)OC3=O (stereo partly drawn)	2.6%	-12.6%	-8.6%	-5.1%	5.35%	1.8%
CN1CCC(n2[nH]c(-c3ccccc3)c(Cc3ccccc3)c2=O)CC1	3.3%	-40.6%	-13.3%	10.6%	-15.1%	5.7%
C=C(COC(C)=O)CC(/C=C(\C)CCC=C(C)C)OC(C)=O (stereo not drawn)	-6.25%	-1.15%	8.9%	-11.5%	-5.25%	11%
Cn1c(=O)c2c(nc(NN)n2C)n(C)c1=O	1.15%	-10.8%	-2.65%	-25%	10.9%	4.7%
CCOc1ccc(NC(=O)C(=O)CC(=O)C2=C(C)Nc3ccccc3S2)cc1	27.6%	14.8%	12.5%	-2.25%	-1%	28.5%
CC1(C)/C(=C/N=O)N(O)C(C)(C)N1O	-26.9%	-34.6%	-43.8%	5.75%	-35.9%	-15.2%
CN=C1C=C(/N=C2/C=C(N/C(=C\C#N)C(C)(C)O)OC2(C)C)OC1(C)C	-10.6%	-5.3%	13.6%	7.1%	23.9%	28.6%
C[N+](C)(C)CC(=O)N/N=C(\Cc1nc2ccc([N+](=O)[O-])cc2[nH]c1=O)C(=O)Nc1nc2ccc([N+](=O)[O-])cc2s1	47.2%	29.9%	24.6%	-6.05%	53.2%	16.9%
CC1CC=CCC1C1OCCO1 (stereo not drawn)	3.95%	1.6%	3.45%	10.2%	16.4%	-2.7%
CCC(CC)C(=O)OC1CCCCC1C(C)C (stereo not drawn)	6.8%	-3.5%	-0.2%	-13.6%	3.05%	0.35%
O=C(Nc1ccc(Cl)cc1[N+](=O)[O-])N1CCN(c2ccccc2)CC1	-8.35%	21.9%	29.4%	-10.3%	44.3%	28.1%
Cc1n[nH]c(=O)n1Nc1ccccc1	13.2%	-7.7%	9.1%	13.3%	1.5%	6.6%
CC1(C)C(=O)CC[C@]2(C)[C@H]3C(=O)C=C4[C@H]5C[C@@](C)(C(=O)O)CC[C@]5(C)CC[C@@]4(C)[C@]3(C)CC[C@@H]12	-4.8%	-5.95%	-3.85%	-16.1%	0.15%	-0.95%
CC(=O)OC1(C(=O)O)CCCCC1	5.8%	14%	-0.05%	-19.9%	5.25%	9.65%
Cc1ccc(CCCCCOc2ccc(C3=NCCO3)cc2)s1	-2%	22.2%	22.4%	-21%	-3%	-4.9%
Oc1cc2oc3cc(O)c(O)cc3c2cc1O	7%	10.4%	9.85%	35.4%	6.1%	23.9%
C/C(=N\O)c1ccc(OCc2cc(C(F)(F)F)cc(C(F)(F)F)c2)cc1	-10.1%	-26.2%	-6.75%	-1.5%	-2.15%	7.5%

Compound	growth inhibition [1]	growth inhibition [2]	growth inhibition [3]	growth inhibition [4]	growth inhibition [5]	growth inhibition [6]
COC(OC)c1cccc2c1C1(O)CCC3(CC21)OCCCCO3 (stereo not drawn)	-9.35%	-26.4%	-42.5%	-11.6%	-42.9%	-23.1%
CC(=O)Nc1ccc2c(c1)Cc1ccc(S(C)(=O)=O)cc1-2	23.9%	-7.15%	10.9%	6.9%	0.65%	44.1%
c1ccc2c(c1)ncn2C1CCCCO1 (stereo not drawn)	4.7%	-9.8%	-16.8%	0.9%	-7.45%	-38.3%
COc1ccc(N2C(=O)[C@@H]3[C@H](C2=O)c2[nH]c4ccccc4c2C2CCC(C(C)(C)C)C[C@@H]23)cc1 (stereo partly drawn)	29.6%	4.1%	12.3%	31.4%	6.2%	7.85%
CC/C(Cl)=N\OC(=O)Nc1ccccc1OC(F)(F)F	-24.1%	-15.4%	87.2% (active)	-13.6%	18.6%	-89.6%
N#C/C=C(\N)C(C#N)C#N	-4.85%	-25.9%	-3.15%	6.75%	-3.6%	4.8%
COc1cc(/C=N\NS(=O)(=O)c2ccc(N)cc2)ccc1O	10.1%	-18.3%	5.05%	9.55%	-24.8%	17.1%
CC(NNC(=S)N1CC2CCC(CC2)C1)c1cccc[n+]1[O-] (stereo not drawn)	93.1% (active)	37.4%	92.5% (active)	84.7% (active)	48.8%	59.6%
CC1OC(n2ccc(NC(=O)c3ccc(NC(=O)C(C)(N)CO)cc3)nc2=O)CCC1OC1OC(C)C(N(C)C)C(O)C1O (stereo not drawn)	30.4%	-0.8%	6.05%	6%	1.75%	28.8%
Cc1cc(S(=O)(=O)O)c(NC(=O)C(=O)C2C=CCS2(=O)=O)cc1Cl (stereo not drawn)	-5.2%	-20.8%	-8.65%	1.8%	-8.15%	-8.85%
c1ccc(-c2nnc(-c3ccc4ccccc4c3)o2)cc1	-0.1%	-6.5%	1.1%	-40%	13.4%	-2%
CC(=O)OCCOCNC(=S)NCc1ccco1	11.2%	-7.25%	-40%	9.3%	5.85%	-10.3%
O=C1C2=Cc3ccccc3OC2(O)Oc2ccccc21 (stereo not drawn)	8.1%	6.4%	-3.35%	3.35%	1.8%	-73.2%
N#CC(c1ccccc1)C(C#N)c1ccc(Cl)cc1 (stereo not drawn)	5.75%	16.2%	-1.35%	-98.5%	22.4%	3.8%
Cc1nc(N)nc(C)c1N=Nc1ccc(Cl)cc1Cl	-0.75%	6.8%	0.5%	-7.3%	-5.25%	9.6%
CCc1ccc(O)cc1	-3.4%	-25.9%	13.3%	5.85%	-11.9%	6.3%
O=P(O)(O)c1ccccc1Br	-13.1%	-17.2%	4.85%	-15.8%	2.3%	3.2%
O=[N+]([O-])c1cc(Br)ccc1P(=O)(O)O	9.25%	8.8%	-1.25%	7.85%	16.9%	-4.95%
CCOC(=O)c1c[nH]c2cc(Cl)cc(OC)c2c1=O	-11.3%	-5.6%	-1%	-32.9%	-7.35%	-17%
